Assay results: PubChem BioAssay AID1159580 (chemical genetic matrix, 2015)
Hit rate of the full screen: of about 5,500 compounds, about 2,000 (36%) were called active. Inconclusive results (about 18%) are left out. The list shows a part of the results. Values without a mark were called inactive. Cut-off read from the data, not from the text of the source: active = normalized growth mostly below about 0.91 (no sharp cut-off); inconclusive = no clear call, values can overlap the other calls; inactive = mostly above about 0.92.

Test: chemical genetic growth profiling, strain panel (AID 1159580);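 note: tested at 20 µM; growth read once vehicle control cultures reached saturation at 30 °C; 1 = growth at the plate median or of vehicle wells; lower values mean less growth of the strain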
Settings: S. cerevisiae deletion strains, growth OD

Question: Which normalized growth (locus YAL040C, strain CLN3, active compounds read low) does the source give for `CCCCCCCCCCCCCCCC(=O)OC(CC(=O)O)C[N+](C)(C)C` (stereo unspecified) here?
Answer: 1.07

Question: And the normalized growth (locus YCL061C, strain MRC1 (second series), active compounds read low)?
Answer: 0.492 (active)

Question: And the normalized growth (locus YDR150W, strain NUM1, active compounds read low)?
Answer: 0.56 (active)

Question: What about the normalized growth (locus YDR363W, strain ESC2, active compounds read low) of the same compound?
Answer: 0.784 (active)

Question: What about the normalized growth (locus YER002W, strain NOP16, active compounds read low) of the same compound?
Answer: 0.424 (active)

Question: What about the normalized growth (locus YGR229C, strain SMI1, active compounds read low) of the same compound?
Answer: 0.0686 (active)

Question: What about the normalized growth (locus YJR075W, strain HOC1, active compounds read low) of the same compound?
Answer: 0.724 (active)

Question: And the normalized growth (locus YMR263W, strain SAP30, active compounds read low)?
Answer: 0.584 (active)

Question: And the normalized growth (locus YNL153C, strain GIM3, active compounds read low)?
Answer: 0.0876 (active)

Question: What about the normalized growth (locus YNL175C, strain NOP13, active compounds read low) of the same compound?
Answer: 0.0754 (active)

Question: And the normalized growth (locus YNL197C, strain WHI3, active compounds read low)?
Answer: 0.0681 (active)

Question: And the normalized growth (locus YNL224C, strain SQS1, active compounds read low)?
Answer: 0.0761 (active)

Question: And the normalized growth (locus YNL322C, strain KRE1, active compounds read low)?
Answer: 0.354 (active)

Question: What about the normalized growth (locus YOR083W, strain WHI5 (second series), active compounds read low) of the same compound?
Answer: 0.0749 (active)

Question: And the normalized growth (locus YPL055C, strain LGE1, active compounds read low)?
Answer: 0.383 (active)

Question: And the normalized growth (locus YPL241C, strain CIN2, active compounds read low)?
Answer: 0.976
